# Sampled rows, rich in hits. Any-hit rate of the full collection: about 3.5%.
# KCNK9 block: blocks the human KCNK9 two-pore domain potassium channel. Q9NPC2. HEK293 KCNK9, FluxOR thallium flux fluorescence; hits give low values. B-score at 10 µM. hit rate 1.2% among 310,000;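 active = ratio B-score over 3 SD below the library mean, with starting fluorescence within 5 SD of its mean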;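 note: negative B-score means less thallium flux so channel inhibition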
# KCNK3 inh: human KCNK3 channel inhibition, primary screen. O14649. CHO-KCNK3 thallium flux, FluxOR fluorescence; hits give low values. B-score at 10 µM. hit rate 0.84% among 340,000. AID 602410;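 active = B-score under library mean minus 4 SD, starting fluorescence ratio at most library mean plus 5 SD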;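 note: more negative B-score means stronger inhibition of thallium flux through KCNK3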
# Kir21 inh: blocks the mouse Kir2.1 inward-rectifier potassium channel | HEK293-Kir2.1, FluxOR thallium flux fluorescence; hits give low values | B-score at 10 µM | hit rate 0.85% among 310,000;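 active = fluorescence ratio B-score at or below minus 3 SD of library scores, with starting-brightness B-score within 2 SD, cut at about -4.2 in these data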;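 note: channel flux triggered by added potassium and thallium sulfate stimulus; B-score of peak minus minimum fluorescence over baseline after thallium stimulus; more negative B-score means stronger Kir2.1 block with less thallium influx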
# Target sequence (P35561 whole entry, looked up): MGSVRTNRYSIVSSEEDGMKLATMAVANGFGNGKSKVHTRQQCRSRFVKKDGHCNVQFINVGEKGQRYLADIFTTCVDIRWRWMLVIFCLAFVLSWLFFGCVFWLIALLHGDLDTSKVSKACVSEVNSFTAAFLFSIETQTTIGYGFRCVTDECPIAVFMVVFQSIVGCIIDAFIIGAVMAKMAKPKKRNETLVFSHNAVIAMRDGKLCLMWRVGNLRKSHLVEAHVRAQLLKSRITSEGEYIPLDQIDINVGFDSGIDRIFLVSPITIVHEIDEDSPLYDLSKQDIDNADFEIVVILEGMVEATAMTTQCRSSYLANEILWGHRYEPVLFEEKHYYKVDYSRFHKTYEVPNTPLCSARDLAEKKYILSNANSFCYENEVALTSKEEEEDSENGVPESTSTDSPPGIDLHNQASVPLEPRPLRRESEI
# TMEM16A act: activators or potentiators of mouse TMEM16A chloride channel | B-score at 10 µM | HEK293 TMEM16A/YFP-H148Q/I152L, iodide quench fluorescence; hits give low values | Q8BHY3 | hit rate 0.3% among 340,000;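 active = fluorescence-ratio B-score plate-corrected deviation score at least 3 library SD below zero, with starting fluorescence score within 5 deviations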;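 note: channel opened by trigger with iodide after compound preincubation; score built on the fluorescence ratio of max minus min over baseline; more negative score means more quench and so TMEM16A activation or potentiation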
# ANO1 block: inhibitors of mouse TMEM16A calcium-activated chloride channel; HEK293 TMEM16A/YFP iodide influx fluorescence, ionomycin; normalized B-score (activity score, 25-100; higher = stronger inhibition) at 10 µM; hit rate 1.2% among 310,000; Q8BHY3;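 active = ratio plate-corrected score three or more library SD toward inhibition, starting fluorescence score within five deviations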;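 note: score derived from kinetic fluorescence span divided by baseline fluorescence per well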
# Starred values were filed as active, the others as inactive; i = inactive; nt = no result shown.
SMILES,KCNK9 block,KCNK3 inh,Kir21 inh,TMEM16A act,ANO1 block
Cc1ccc(C(C)C)c(Oc2cnccn2)c1,i,i,-0.11,nt,i
Clc1ccc(CSc2nnc(-c3cccnc3)n2Cc2ccco2)c(Cl)c1,i,i,-4.3*,i,i
Cc1nc(N)nc(N)c1CCCc1ccc(Cl)c(Cl)c1,i,i,-7.8*,i,i
COc1cccc(N2CCN(c3ncnc4c3[nH]c3ccccc34)CC2C)c1 (configuration not stated),i,nt,2,nt,100*
CCOC(=O)c1c(NC(=O)C2c3ccccc3Oc3ccccc32)sc(C(C)=O)c1C,-7.4*,i,2.3,i,i
c1ccc(Nc2ccnc(Nc3ccccc3)n2)cc1,i,i,-1,i,25*
COc1ccc(C(=O)Nc2ccccc2)cc1NC(=O)c1ccc([N+](=O)[O-])cc1,i,i,0.8,-7.2*,i
C[C@@H]1CN(S(=O)C(C)(C)C)[C@H](CCO)/C1=C\CCO (some centres not stated),nt,i,nt,nt,nt
COc1cc(CNCCO)cc(Cl)c1OCc1ccccc1Cl,i,i,-7*,i,i
CC(C)Cc1ccc(C(C)C(=O)O)cc1 (configuration not stated),i,i,1.5,i,i
Cc1ccc(S(=O)(=O)N(C)C)cc1NC(=O)c1cc(S(=O)(=O)N2CCCCC2)ccc1N1CCOCC1,nt,i,nt,i,nt
COc1cccc(CC(NC(C)=O)C(=O)NC2CCN(S(=O)(=O)c3ccc(NC(C)=O)cc3)CC2)c1 (configuration not stated),i,i,1.5,i,i
O=C(Nc1cc(C(F)(F)F)ccc1Cl)C(NCc1ccccc1)c1ccccc1 (configuration not stated),-7.1*,i,-0.39,i,i
CCOc1ccccc1NC(=O)C(OC(=O)c1ccccc1)c1ccccc1 (configuration not stated),-6.9*,i,0.26,i,i
C#CCOCCOCCOCCNc1nc(N2CCN(C(=O)CCCCCCCCCCNC(=O)[C@@H](CCSC)n3cc(CCO)nn3)CC2)nc(N2CCN(C(=O)CCCCCCCCCCNC(=O)[C@H]([C@@H](C)CC)n3cc(CCCCCN)nn3)CC2)n1,nt,nt,nt,nt,100*
CC(O)CNC(=O)Cc1cc(=O)[nH]c(=O)[nH]1 (configuration not stated),i,i,-1.7,i,i
C=CCSc1nc2c(c(C3CC=CCC3)c1C#N)CCC2 (configuration not stated),-7.7*,i,-2.2,i,i
CN1CCC(C(=O)N2CCCC(C(=O)c3ccc4c5c(cccc35)CC4)C2)CC1 (configuration not stated),i,i,0.11,i,i
COc1ccc(N2CCN(Cc3nc(-c4ccccc4)no3)CC2)cc1,i,i,0.8,i,i
COc1ccc(C(=O)Nc2ccc(NC(C)=O)cc2)cc1S(=O)(=O)N1CCCCC1C (configuration not stated),nt,i,nt,i,nt
COc1ccc(S(=O)(=O)N2CCc3cc4c(cc3C2C)OCCCO4)cc1 (configuration not stated),i,i,-4.4*,i,i
O=c1[nH]c(CSc2nc3ccccc3[nH]2)nc2c1cnn2-c1ccccc1,i,i,-0.4,i,100*
O=C(NN1C(=O)C2C(c3ccccc3)C=CC(c3ccccc3)C2C1=O)c1ccccc1 (configuration not stated),-7.8*,i,0.17,i,i
N#CCc1c(C#N)c(N)nc(Nc2ccccc2)c1C#N,i,i,-2,i,i
CN(c1cccc(NC(=O)CCSc2ccccc2)c1)S(C)(=O)=O,i,i,-1.3,i,i
SMILES,KCNK9 block,KCNK3 inh,Kir21 inh,TMEM16A act,ANO1 block
CN(c1ccccc1)S(=O)(=O)c1ccc(Cl)c(C(=O)NCC(c2ccco2)N2CCCC2)c1 (configuration not stated),nt,i,nt,i,nt
CCOC(=O)c1ccccc1NC(=S)N1CCC(C)CC1,i,i,-0.38,i,i
CCCc1ccc(S(=O)(=O)N(C)S(=O)(=O)c2ccc(F)cc2)cc1,-6.7*,i,0.31,i,i
Cc1c(C)n(C)c2ccc(C(=O)NCCCN3CCN(c4ccc(F)cc4)CC3)cc12,i,i,-4.2*,i,i
Cc1cccc(N2CCN(C(=O)c3ccc4nccnc4c3)CC2C)c1 (configuration not stated),nt,-9.5*,nt,i,nt
Cc1ccc(OCCNC(=O)CCNC(=O)c2ccc(Cl)cc2)cc1,nt,i,nt,-26*,nt
CCOC(=O)c1c(NC(=O)CSc2nnnn2CC)sc(C)c1C,-7.7*,i,-0.25,i,i
COc1ccc(CNCC(O)(c2ccc(F)cc2)c2ccc(F)cc2)cc1,i,i,-8.3*,i,i
Cc1cc(C)c(C)c(S(=O)(=O)NCc2cccnc2)c1C,i,i,-4.7*,i,i
CSc1ccccc1NC(=O)c1c(C)noc1C,i,i,1.3,i,i
CC(=O)c1ccc(OCc2cc(C(=O)N3CCC(Oc4ccccc4C)CC3)no2)cc1,i,i,0.56,i,100*
N#Cc1c(Nc2ccccc2)[n+]([O-])c2ccc(Cl)cc2[n+]1[O-],nt,i,nt,i,nt
COCc1cc(CNC(=O)C2CCC(=O)N(Cc3ccccc3OC)C2)[nH]n1 (configuration not stated),i,i,0.99,i,i
CC(=O)Nc1sc(NC(=O)c2ccco2)nc1-c1cccs1,i,i,0,i,i
N#Cc1c(Cl)nsc1NN,i,i,1.5,i,i
CCC(CC)C(=O)c1c[nH]c(C(=O)NCc2cccs2)c1,i,i,2.1,i,i
Cc1ccc(C(=O)CSC2=C(C#N)C(c3ccco3)CC(=O)N2)c(C)c1 (configuration not stated),i,i,-0.49,i,25*
CCCCCCCCCC(=O)N1CCN(c2cc3c(cc2F)c(=O)c(C(=O)O)cn3CC)CC1,i,i,-0.07,-8.6*,i
COc1cc(C(=O)N[C@H](C(=O)NC(C)C23CC4CC(CC(C4)C2)C3)C(C)C)cc(OC)c1OC (some centres not stated),i,i,-0.27,i,100*
CN(Cc1cccc2ccccc12)C(=O)c1cc(COc2c(F)cccc2F)on1,i,i,-1.8,i,i
COCC1CCN(C(=O)c2cc(COc3ccc(F)cc3F)on2)C1 (configuration not stated),i,i,0.45,i,i
Cc1cc(C)c[n+](-c2[nH]c(=O)sc2/C=N/N=C(\[O-])c2cccnc2)c1,i,i,-0.7,i,i
O=C(CSc1nc2ccccc2o1)Nc1nc2ccccc2s1,i,i,0.08,i,i
CCOc1ccc(CCNC(=O)COC(=O)CCC(=O)c2cccs2)cc1OCC,i,i,-5.3*,i,i
COc1ccc(CN(CCN)C2CC(C)N(C)CC2C)cc1 (configuration not stated),i,i,0.47,i,i
